MARV entry inh: blocks Marburg virus binding to or entry into cells | AID 540276 | actives 1.8% (n = 300,000) | Marburg virus pseudotyped entry inhibition, cell reporter | Potency, µM (highest dose often 37.8 µM), for inactives: at the top dose activity change, negative = inhibition, actives largely listed as inhibitors; calls by dose curve; tested in HEK293 cells; further: potency means the concentration at half of the fitted maximal effect; on the % scale 0 is the no-effect control and ±100 the full control effect
AMA1 RON2 block: inhibitors of Plasmodium falciparum AMA1-RON2 interaction; AlphaScreen AMA1-biotinylated RON2 peptide binding; Potency, µM (top dose mostly 58.2 µM), for the others: at the top dose activity change, negative = inhibition, hits mostly inhibitors; actives 0.2% (n = 360,000); active means well fitted inhibition curve with a large enough effect; inconclusive means small, poorly fitted or top-dose-only effect; inactive means no such curve, though single readings can be large or run the other way;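 further: potency means the concentration at half of the fitted maximal effect; 0% = vehicle wells and -100% = peptide control; nearly all actives have a fitted effect of over 45% in size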
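AMA1 (3D7) with his tag at 25 nM final met compounds first, then biotinylated RON2 peptide at 25 nM; detection used donor plus acceptor beads, 10 µg/mL apiece, read by AlphaScreen after 30 min at room temperature.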
Shiga inhibitor: Shiga toxin inhibition. Vero cells, Shiga toxin protein synthesis inhibition reporter. inhibition, % at 38.7 µM. actives 9.2% (n = 290,000); in the data active means inhibition mostly above about 28%, no sharp cut-off; inactive means mostly below about 43%; further: 0% is about no effect
Cycloheximide cs: affects cycloheximide protein synthesis inhibition readout, counter-screen; cell reporter, cycloheximide protein synthesis inhibition counterscreen; max response, %; actives 12% (n = 300,000); AID 2314; in the data active means max response mostly above about 13%, no sharp cut-off; inactive means mostly below about 14%; further: read at 38.3 µM for the half of the compounds with a filed dose; 0% is about no effect
Lassa entry inh: blocks Lassa virus binding to or entry into cells. Lassa virus pseudotype entry inhibition, cell reporter. Potency, µM (top dose mostly 37.9 µM), inactives show at the highest dose activity change, negative = inhibition, hits mostly inhibitors. actives 1.2% (n = 300,000); calls by dose curve; tested in HEK293 cells; further: potency means the concentration at half of the fitted maximal effect; on the % scale 0 is the no-effect control and ±100 the full control effect; nearly all actives have a fitted effect of over 50% in size
Active calls of the source: *; u = inconclusive; x = no result given; [ ] = dose if it differs, or a comment. This excerpt belongs to a sample that is enriched for hits.

SMILES	MARV entry inh	AMA1 RON2 block	Shiga inhibitor	Cycloheximide cs	Lassa entry inh
O=C1CN(C(=O)c2ccc(S(=O)(=O)N3CCCC3)cc2)C(c2ccccc2)c2cc(Br)ccc2N1 (stereo not given)	4%[46.1 µM]	x	x	x	u
Cc1cc(C(=O)N2CCC2(C)C(=O)Nc2ccc3[nH]ncc3c2)nn1C (stereo not given)	x	-9%	x	x	x
COC(=O)[C@@]1(Cc2ccc(OC)cc2)[C@H]2c3cc(C(=O)N(C)C)n(Cc4ccc(OC(F)(F)F)cc4)c3C[C@H]2CN1C(=O)c1ccccc1	9.2µM*	-21%	-14	-2	u
Cc1cc(NC(=O)c2cc(-c3cccc(Cl)c3)on2)nn1Cc1ccc(Cl)cc1	-20%[46.1 µM]	x	x	x	10%[46.1 µM]
Cc1c(/C=N/NC(=O)c2ccc(Br)o2)cnn1C	3%[46.1 µM]	16%	57*	38*	20%
C=CCSc1nc2ccccc2c(=O)[nH]1	x	0%	-9	-1	x
COc1cc(O)c(C(CC(=O)N2CCCC2)c2cc(OC)c(OC)c(OC)c2)c(OC)c1 (stereo not given)	x	-5%	-1	-1	x
Oc1ccc(/C=N/N2CCCCC2)c(O)c1	26%	-1%	107*	49*	19%
CCN(CC)C(=O)c1ccc(NC(=O)c2cccc(F)c2)cc1	4%	-8%	72	35*	11%
Cc1cccc(N2CCN(C(=O)CS(=O)(=O)Cc3nc(-c4ccccc4C)oc3C)CC2C)c1 (stereo not given)	u	x	x	x	-26%[46.1 µM]
CCOc1ccc(CC(=O)N/N=C/c2cccnc2)cc1	-15%	7%	-7	-2	u
Cc1ccc(-c2nc(CS(=O)(=O)CC(=O)N3CCN(c4cccc(C)c4C)CC3)c(C)o2)cc1	u	x	x	x	-2%[46.1 µM]
CC(=O)c1ccccc1OCCOc1ncnc2sccc12	26%[46.1 µM]	2%	36*	16*	u
Nn1c(SCc2ccccc2F)nnc1-c1ccccn1	u	u	135*	33*	-2%
Cc1ccc(S(=O)(=O)N[C@H](CNCc2ccccc2)C(C)C)cc1	x	-8%	x	x	x
CC(C)(C)c1ccc(NC(=O)c2ccc(=O)[nH]n2)cc1	u	-15%	111*	54*	u
Cc1ccc(Cl)cc1N1CCN(c2cccc[n+]2C)CC1	u	-16%	-1	1	1%
O=C(NN=Cc1ccc2c(c1)OCO2)c1ccccc1	u	65%	x	x	u
COc1cccc(C(=O)Nc2ccccc2OCc2cc(=O)n3cc(C)ccc3n2)c1	x	x	x	x	-2%[46.1 µM]
COc1cc(C(=O)NCCOc2cccc(C)c2)c(Br)c(OC)c1OC	-11%	1%	-3	-2	4%
CS(=O)(=O)N1CCN(C(=O)C(Sc2ccccc2)c2ccccc2)CC1 (stereo not given)	4%	-8%	-17	-2	-5%
NC(=O)c1c(NC(=O)c2c(F)cccc2F)sc2c1CCN(Cc1ccccc1)C2	x	4%	19*	8.3*	x
CCCCCCCC[n+]1cccc(C(=O)N(CC)CC)c1	11%	-7%	-6	0	-3%
Cc1cc(C)n(-c2nc(NCCCN(C)C)c3c4c(sc3n2)COC(C)(C)C4)n1	u	30%	-7	-2	-25%
COc1ccccc1Nc1ncnc2sccc12	x	8%	-3	3	x
SMILES	MARV entry inh	AMA1 RON2 block	Shiga inhibitor	Cycloheximide cs	Lassa entry inh
C/C(=N\NC(=O)CNC(=O)c1ccc2c(c1)OCO2)c1ccco1	-33%	5%	15	2	1%
CCOc1cc(-c2nc(-c3ccccc3OC)no2)cc(OCC)c1OCC	u	2%	-10	-4	u
Cc1ccccc1-n1ncc(C(C)NC(=O)c2ccco2)c1C (stereo not given)	4%[46.1 µM]	10%	55*	29*	-6%[46.1 µM]
COc1cccc(COC(=O)Nc2ccccc2F)c1	u	15%	117*	29*	u
N#Cc1ccccc1NC(=O)CSc1nccn1CCc1ccccc1	6%	-6%	78*	37*	2%
COc1cc(/C=C/c2nc(C#N)c(N3CCC(C)CC3)o2)cc(OC)c1OC	7%[46.1 µM]	x	x	x	-14%[46.1 µM]
Nc1ccc2nc(-c3cccs3)[nH]c2c1	12%	0%	52*	20*	12%
N#Cc1c(NC(=O)C2CC2)sc2c1CCCCC2	2%	-9%	37*	31*	u
CC1CCc2nc(NC(=O)CN3CCN(Cc4ccc5c(c4)OCO5)CC3)sc2C1 (stereo not given)	u	-17%	14	5	-16%
CCC(=O)Nc1ccc(Cl)c(NC(=O)c2cccc(OC)c2)c1	-11%[46.1 µM]	-9%	2	-2	-6%[46.1 µM]
CCN1CCSc2ccc(C(=O)NCc3ccc(OC)cc3)cc21	4%[46.1 µM]	x	x	x	-25%[46.1 µM]
Cc1csc(NC(=O)CSc2nnnn2C)n1	u	20%	53*	25*	28%
Cc1ccc(N2C(=O)CC(SCC(=O)Nc3ccc(S(N)(=O)=O)cc3)C2=O)cc1 (stereo not given)	13%[46.1 µM]	18%	154*	64*	-14%
CCOC(=O)C1CCN(S(=O)(=O)c2ccc(N3CCCCS3(=O)=O)cc2)CC1	x	x	x	x	-2%[46.1 µM]
CCCCN1CCc2nc(Nc3ccc(OC)cc3OC)ncc2C1	x	x	x	x	-11%[46.1 µM]
Brc1ccc2nc(CSc3ncn[nH]3)cn2c1	-10%	20%	84*	16*	9%
CCCc1cnc(Nc2nc(C(N)Cc3ccc(C(F)(F)F)cc3)cs2)nc1 (stereo not given)	x	55%	x	x	x
COc1ccc(C(=O)Nc2cc(OC)nc(OC)n2)cc1	-24%	-4%	53*	19*	u
O=C(Nc1ccc2c(c1)OCCO2)c1cnc2n(c1=O)CCS2	u	6%	18	30*	5%
COC(=O)CCn1nnc(-c2ccc(C)cc2)n1	25%	6%	60*	32*	0%
Cc1cc(C)c[n+](C(C)C(=O)c2ccc(Cl)cc2)c1 (stereo not given)	-16%	-15%	-6	1	15%
O=C(CCN1C(=O)S/C(=C\c2cccs2)C1=O)NC1=NCCS1	-28%	6%[11.6 µM]	32	17*	-2%
c1ccc(NC2=Nc3cccc4cccc2c34)cc1	4%[14.2 µM]	u	6	21*	18%
CCC(=O)NC(c1ccc(Cl)cc1Cl)c1ccc2cccnc2c1O (stereo not given)	11µM*	8%	x	11	u
CCCCN(C)C(=O)c1cc2cc3ccc(OC)cc3nc2s1	10µM*	20%	57*	25*	u
SMILES	MARV entry inh	AMA1 RON2 block	Shiga inhibitor	Cycloheximide cs	Lassa entry inh
CC1(C)Cc2nc3sc(C(=O)NCCCO)c(N)c3cc2CS1	u	-15%	26	31*	x
COc1cc(/C=N/NC(=O)c2cc(C3CC3)[nH]n2)ccc1O	x	-1%	40	16*	x
COc1ccc(N2CC2c2ccncc2)cc1 (stereo not given)	-17%[46.1 µM]	5%	13	5	-5%[46.1 µM]
CC(C)OC(=O)c1ccc(OC(=O)c2cccnc2)cc1	0%	6%	13	12*	5%
Cc1cc(O)c(C=Nc2cccc(Cl)c2)c(=O)o1	1%	1%	2	-4	-2%
O=C(Cc1ccc(F)cc1)N1CCOCC1	13%	-13%	-8	2	12%

Assay outcomes (PubChem)
